Hits are enriched below; roughly 8% of the tested compounds scored in any of these assays.
HT1080 IDH1KD tx: kills HT-1080 cells with IDH1 knockdown; Potency, µM (titrated, usually from 46.1 µM), usual class: cytotoxic; hit rate 2% among 360,000; AID 686971; HT-1080 IDH1 knockdown viability, ATP luminescence, 48 h
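After a 2 h attachment period, IDH1KD HT-1080 cells took pin-transferred compound for 48 h at 37 °C; ATP-based luminescence after 10 min room-temperature reagent incubation reported viability.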
SW480 rerep: DNA re-replication induction in SW480 cells. SW480 DNA re-replication, Hoechst DNA content imaging, 48 h. Potency, µM (titrated, usually from 46.1 µM), actives largely listed as activators. hit rate 1.8% among 340,000. AID 624297; note: nearly all actives have a fitted effect of over 55% in size
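Readout is total intensity of Hoechst-stained nuclei, excited at 405 nm and collected at 500-530 nm. Compound treatment lasted 48 hr at 37 C in 5% CO2 before staining.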
HT1080-NT tox: kills 2HG-producing HT-1080-NT fibrosarcoma cells; hit rate 1.6% among 360,000; HT-1080-NT fibrosarcoma viability, CellTiter-Glo ATP luminescence, 48 h; Potency, µM (series often up to 46.1 µM), most hits filed as cytotoxic;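 note: NT is the 2HG producing partner of a matched IDH1 knockdown line; nearly all actives have a fitted effect of over 55% in size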
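750 cells/well, RPMI + 5% FBS; 2 h settle, compound pin-transfer, 48 h at 37 degrees C. CellTiter-Glo 10 min RT, luminescence. Normalized to DMSO and media-only wells.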
MCF10A rereplic: DNA re-replication induction in MCF 10a cells. Potency, µM (highest dose often 46.1 µM), hits mostly activators. hit rate 2.9% among 350,000. MCF 10A DNA re-replication, Hoechst nuclear intensity, 48 h; note: nearly all actives have a fitted effect of over 50% in size
KB-3-1 cytotox: kills parental KB-3-1 adenocarcinoma cells; KB-3-1 viability, CellTiter-Glo ATP luminescence, 72 h; Potency, µM (doses to about 46.1 µM), hits mostly cytotoxic; hit rate 1.4% among 400,000; AID 1347075; note: nearly all actives have a fitted effect of over 60% in size
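Luminescent ATP read-out (CellTiter-Glo) measures survival of drug-naive KB-3-1 cells after 72 h compound exposure at 37 °C. Titration series was screened from lowest to highest concentration, with DMSO vehicle plates as background controls.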
KB-V1 MDR tox: KB-V1 MDR subline cytotoxicity | KB-V1 MDR cells viability, CellTiter-Glo, 72 h | Potency, µM (series often up to 46.1 µM), usual class: cytotoxic | hit rate 3.4% among 400,000; note: nearly all actives have a fitted effect of over 60% in size
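Drug-selected KB-V1 cells, grown in DMEM lacking phenol red with 10% FBS, receive compound titrations; after three days at 37 degrees C, surviving cell ATP is quantified by CellTiter-Glo luminescence and responses normalized and curve-fitted.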
Hits are given with their value; – = inactive; ? = inconclusive; · = no result shown; ! = a repeat was not active. Calls come from the whole dose curve; as a rule, active = well fitted curve in the direction sought with a large enough effect; inconclusive = small, poorly fitted or top-dose-only effect, or another doubt; inactive = no such curve, though single readings can be large; an effect the other way counts as inactive or inconclusive.

SMILES | HT1080 IDH1KD tx | SW480 rerep | HT1080-NT tox | MCF10A rereplic | KB-3-1 cytotox | KB-V1 MDR tox
CN(C)c1cccc(-c2ncc(F)c(N3CCC(C(N)=O)CC3)n2)c1 | · | · | · | · | ? | –
CCC1Sc2ccccc2N(CC(=O)NCc2ccccc2OC)C1=O (stereo not drawn) | – | – | – | – | – | 21µM
O=C(CSc1ncnc2ccccc12)Nc1ccc2c(c1)OCO2 | – | – | – | ? | – | –
Cc1ccc(Cc2c(-c3ccco3)nc3c(C)cc(Br)cn23)cc1 | 14.6µM | · | 25.9µM | · | ? | ?
CC(OC(=O)c1ccc(F)cc1)C(=O)Nc1nc(-c2cccc([N+](=O)[O-])c2)cs1 (stereo not drawn) | – | – | – | – | – | 21µM
COc1cccc(-c2nc3c(c(C)nn3-c3ccccc3)c3cc(OC)c(OC)cc23)c1 | · | · | · | · | – | –
Fc1ccc(-c2csc(-c3nc(-c4ccc(Br)s4)cs3)n2)cc1 | · | · | · | · | – | –
O=C(CSc1ncc(-c2ccccc2)[nH]1)Nc1cccc(C(F)(F)F)c1 | · | · | · | · | – | –
COc1ccc(Nc2oc(-c3ccco3)nc2S(=O)(=O)c2ccc(F)cc2)cc1 | – | ? | – | 14.6µM | – | –
COC(=O)CSc1nc2cc3c(cc2cc1C)OCO3 | – | – | – | – | – | –
CC(C)(C)CC(=O)NCC(c1ccc2c(c1)OCO2)N1CCN(c2ccccc2)CC1 (stereo not drawn) | · | · | · | · | – | –
Cc1c(Cl)cccc1NC(=O)CSc1nc(=O)n(Cc2ccco2)c2c1CCC2 | · | · | · | · | – | ?
CC(=O)Nc1ccc(NC(=O)C2CCN(S(=O)(=O)c3ccc4c(c3)OCCO4)CC2)cc1 | – | – | – | – | – | –
N=c1c(C(=O)NC2CCCC2)cc2c(=O)n3ccccc3nc2n1C1CCCC1 | – | 16µM | – | – | ? | ?
O=C(CSc1nc2ccc([N+](=O)[O-])cc2[nH]1)NC1CCCCCC1 | ? | – | ? | ? | ? | 13µM
O=C(OCc1nnc(-c2ccccc2)o1)c1ccccc1 | – | – | – | – | – | –
O=C(CCSCc1ccccc1Cl)N1CCN(c2cccc(Cl)c2)CC1 | – | – | – | ? | – | 21µM!
OCCNc1nc(C2CC2)nc2c1nnn2Cc1ccccc1Cl | ? | – | – | ? | – | 6.5µM
Cc1ccccc1C(=O)Nc1ccc2nc3n(c(=O)c2c1)CCC3 | – | – | – | – | 6.5µM | ?
COc1ccccc1C(=O)Nc1ccc2c(c1)OCCO2 | – | – | – | – | – | –
Cc1ccc(NC(=O)c2cnn3c(C(F)F)cc(-c4ccccc4)nc23)c(C)c1 | · | · | · | · | – | –
Cc1cccc(-c2nc(CN3CCCC(C(=O)NCCc4ccc(Cl)cc4)C3)c(C)o2)c1 (stereo not drawn) | · | · | · | · | ? | –
CCOc1ccc2c(c1)c(=O)c(S(=O)(=O)c1ccc(Cl)cc1)cn2Cc1ccccc1C | · | · | · | · | – | –
COC(=O)c1ccc(/C=N/N2CCN(Cc3ccc(C)cc3C)CC2)cc1 | – | – | – | – | – | 18µM
CCOc1ccc(-n2c(SCc3nc(-c4ccc(OC)cc4)no3)nnc2-c2ccncc2)cc1 | · | · | · | · | – | –
COC(=O)c1cc(COc2ccc3oc(C)c(C(=O)OC)c3c2)c(C)o1 | ? | 18.4µM | ? | 14.6µM | – | ?
CCc1nnc(NC(=O)CSc2nc3cc4c(cc3cc2CC)OCCO4)s1 | – | – | – | ? | – | –
Cc1ccc(CCNc2ncnc(Cl)c2N)cc1 | ? | – | 0.65µM | – | ? | ?

Bioassay records from PubChem BioAssay.
